Bioassay records from PubChem.
This is one part of a sample in which hits are shown more often than they occur.
PI5P4K alpha inh: inhibitors of human PI5P4K alpha; P48426; PI5P4Kalpha enzyme, ADP-Glo luminescence, 60 min; stronger effect = lower value; max response, %; actives 1.2% (n = 330,000); AID 652105; active means max response of -50% or lower; inconclusive means between -30% and -50%; inactive means -30% or higher; further: value at the top dose of about 77 µM
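Controls without substrate or without enzyme flank wells where PI5P4Kalpha converts substrate using 5 microM ATP (final). Incubation lasts 60 minutes at room temperature; ADP formed is read by ADP-Glo luminescence.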
Pin1 inh: human Pin1 inhibition; actives 0.009% (n = 390,000); Potency, µM (doses to about 115 µM), without a hit: at the highest dose activity, negative = inhibition, most hits filed as inhibitors; Q13526; Pin1 FP peptide displacement, HiFluor488, 10 min; active means well fitted inhibition curve with a large enough effect in the polarisation, with a control signal flat, not every such curve was filed as active; inconclusive means small, poorly fitted or top-dose-only effect, or effect the other way, or a change in a side signal; inactive means no such curve, though single readings can be large or run the other way; the % refers to the polarisation; further: potency means the concentration at half of the fitted maximal effect
Target sequence (Q13526 whole entry, looked up): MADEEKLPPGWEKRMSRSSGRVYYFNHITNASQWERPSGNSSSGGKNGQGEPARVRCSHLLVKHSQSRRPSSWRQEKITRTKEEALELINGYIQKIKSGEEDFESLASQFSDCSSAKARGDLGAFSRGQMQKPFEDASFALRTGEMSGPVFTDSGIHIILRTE
PI4K2A inh: inhibitors of human PI4K2A; activity change, negative = inhibition, % at 76.9 µM; Q9BTU6; purified PI4K2A, ADP-Glo luminescence, 1 h; stronger effect = lower value; AID 1346378; actives 0.13% (n = 420,000); in the data active means activity change below about -50%; inconclusive means mostly about -30% to -49%;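 further: -100% = wells without enzyme as full effect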
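ADP-Glo luminescence measured ADP generated by PI4K2A enzyme (4 ug/mL before mixing) with 1.2 mM PI substrate (pre-mix) and 300 microM ATP (pre-mix). Tris pH7.5 buffer with MgCl2, Triton X-100; 1 h reaction at ambient temperature.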
Tb PFK inh: T. brucei PFK enzyme inhibition | Potency, µM (titrated, usually from 57.5 µM), inactives show at the highest dose activity, negative = inhibition, actives largely listed as inhibitors | actives 0.17% (n = 330,000) | O15648 | T. brucei PFK, ADP-Glo luminescence;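 further: potency means the concentration at half of the fitted maximal effect; 0% = uninhibited 1x PFK enzyme wells and -100% = no-enzyme wells; nearly all actives have a fitted effect of over 60% in size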
Target sequence (O15648 whole entry, looked up): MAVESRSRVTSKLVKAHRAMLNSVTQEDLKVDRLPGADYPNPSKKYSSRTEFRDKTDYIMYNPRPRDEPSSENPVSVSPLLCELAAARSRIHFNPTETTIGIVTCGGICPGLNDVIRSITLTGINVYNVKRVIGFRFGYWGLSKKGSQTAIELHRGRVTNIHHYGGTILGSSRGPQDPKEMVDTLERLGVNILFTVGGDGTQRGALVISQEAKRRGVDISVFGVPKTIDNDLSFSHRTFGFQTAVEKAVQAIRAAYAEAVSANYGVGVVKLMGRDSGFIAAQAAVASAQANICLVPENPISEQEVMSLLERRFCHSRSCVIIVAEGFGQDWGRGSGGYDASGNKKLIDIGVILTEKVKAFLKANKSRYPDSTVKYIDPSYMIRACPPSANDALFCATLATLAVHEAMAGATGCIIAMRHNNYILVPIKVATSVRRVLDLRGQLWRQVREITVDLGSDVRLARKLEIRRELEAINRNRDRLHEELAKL
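Compounds were pin-transferred as a titration series up to 57 uM into substrate buffer (0.5 mM F6P, 0.1 mM ATP, pH 8.0), then 1.25 nM PFK was added and reactions ran 45 min before ADP-Glo detection.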
PGK inhibitor: blocks T. brucei phosphoglycerate kinase. Potency, µM (highest dose often 57.5 µM), inactives show top-dose activity change, negative = inhibition, usual class: inhibitors. actives 0.043% (n = 380,000). PGK/GAPDH coupled, Kinase-Glo luminescence, 60 min. P07378; further: potency means the concentration at half of the fitted maximal effect; nearly all actives have a fitted effect of over 60% in size
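Recombinant glycosomal PGK reaction used 1,3-bisphosphoglycerate generated in-well by GAPDH (100nM final) in 100mM TEA pH 7.6, 5mM MgCl2, 0.01% Tween-20. After 60 minutes at room temperature, ATP was read by Kinase-Glo Plus luminescence end-point.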
* = called active by the depositor; i = inactive; ? = inconclusive; . = no result shown; ! = not confirmed by another sample. Unless noted, the call rests on the fitted dose curve; in most records, active means well fitted curve in the direction sought with a large enough effect; inconclusive means small, poorly fitted or top-dose-only effect, or another doubt; inactive means no such curve, though single readings can be large; an effect the other way counts as inactive or inconclusive. Unless noted, on the % scale 0 is the no-effect control and ±100 the full control effect.

SMILES	PI5P4K alpha inh	Pin1 inh	PI4K2A inh	Tb PFK inh	PGK inhibitor
Cc1ccccc1NC(=S)NC(=O)/C=C/c1ccco1	-58.3*	?	-24.7	-12.9%	-11.8%
O=S(=O)(c1ccc2c(c1)OCCO2)N1CCN(S(=O)(=O)c2ccc(F)cc2F)CC1	.	-5.6%	.	.	.
Nc1ccc2cc3[nH]c4cc(N)ccc4c3nc2c1	-58.9*	?	-14.8	.	-14.2%
C/C=C/Cn1c(SCc2ccc(C)cc2)nc2c1c(=O)[nH]c(=O)n2C	-6.9	8.7%	8.2	-1.4%	-4.1%
CC(=O)COC(=O)C1CCN(S(=O)(=O)c2cc([N+](=O)[O-])ccc2Cl)CC1	-52.8*	-4.7%	-4.2	-3.9%	i
Cc1cc2c(s1)c1cnn(Cc3cc(F)cc(F)c3)c(=O)c1n2C	.	2.8%	.	.	.
Cc1ccccc1Nc1n[nH]c(=S)s1	?	.	-8.8	.	-4.7%
O=C(CSc1nc2ccccc2c(=O)[nH]1)c1ccc(O)c(O)c1	-56.0*	-8.6%	0.6	0.0%	?
COC(=O)COc1ccc(C2Nc3c(Cl)ccc(C(=O)O)c3C3C=CCC32)cc1 (stereo not drawn)	-57.2*	.	-9.6	?	-10.2%
CC=CCn1c(SCc2ccccc2)nc2c1c(=O)[nH]c(=O)n2C	-58.4*	.	-1.7	.	.
N#C/C(=C\c1ccc(O)c(Br)c1)C(=O)NCc1ccccc1	-29.8	0.2%	-0.1	-14.2%	-3.8%
Cc1ccc(NS(=O)(=O)c2ccc3[nH]c(=O)[nH]c3c2)cc1C	.	-2.5%	.	.	.
Cc1ccc2nc(/C(C#N)=C/c3ccc(O)c(O)c3)[nH]c2c1	-69.4*	?	2.8	0.1%	-12.1%
Cc1nc(-c2ccc(C(=O)N3CCCC3)cc2)cs1	?	-0.7%	-56.4*	?	?
N[C@@H](Cc1cc(I)c(Oc2ccc(O)c(I)c2)c(I)c1)C(=O)O	-82.5*!	?	-3.3	?	?
Cc1c(C(=O)OCC2CCCO2)[nH]c2c1C(=O)CC(c1ccco1)C2 (stereo not drawn)	-76.0*	?	-53.5*	?	?
C#CCOCCOCCOCCNc1nc(N2CCN(C(=O)CCCCCCCCCCNC(=O)Cn3cc(C[C@@H](C)O)nn3)CC2)nc(N2CCN(C(=O)CCCCCCCCCCNC(=O)[C@H](CCCCN)n3cc(C[C@@H](C)CC)nn3)CC2)n1	?	130.6%	-5.2	?	-8.5%
OCCOCCN1CCN(C2=Nc3ccccc3Sc3ccccc32)CC1	-3.2	-3.7%	-1.2	0.5%	-0.6%
CCCSc1cc(NCCOC(=O)CCC)c([N+](=O)[O-])c2nonc12	2.9	-8.3%	22.6	0.2%	-6.4%
O=C1CCc2cc([S+](=O)([O-])NC3CCOCC3)ccc2N1	.	2.6%	.	.	.
CCn1c2ccccc2c2n[nH]c(=S)nc21	-13.8	6.7%	-5.8	-8.8%	.
O=[S+]([O-])(c1c(F)cccc1F)N1CCN([S+](=O)([O-])c2c(F)c(F)c(F)c(F)c2F)CC1	.	0.8%	.	.	.
O=C(CSc1nc2nn(-c3ccccc3)c(=O)c-2c2n1CCCCC2)c1ccc(O)c(O)c1	-54.0*	?	-5.6	?	?
O=C(O)c1cc(O)c2c(c1)[C@@H]([C@H]1c3cc(C(=O)O)cc(O)c3C(=O)c3c(O[C@@H]4O[C@H](CO)[C@@H](O)[C@H](O)[C@H]4O)cccc31)c1cccc(O[C@@H]3O[C@H](CO)[C@@H](O)[C@H](O)[C@H]3O)c1C2=O	-110.9*	2.51µM*	-63.5*	?	3.16µM*
O=C(CSc1nc2ccccc2c(=O)[nH]1)c1ccc(O)cc1O	-4.9	-0.3%	7.4	9.1%	-5.9%
SMILES	PI5P4K alpha inh	Pin1 inh	PI4K2A inh	Tb PFK inh	PGK inhibitor
O=C(CNC(=O)c1ccc(C(F)(F)F)cc1)OC(C(=O)Nc1cc(C(F)(F)F)ccc1Cl)c1ccccc1 (stereo not drawn)	.	-2.3%	.	.	.
CCOc1cc(C2CC(=O)N3CN(C4CCCCC4)CSC3=C2C#N)ccc1O (stereo not drawn)	-60.5*	?	-8.7	-0.6%	1.5%
Cc1csc(N=Cc2ccc([N+](=O)[O-])o2)n1	-81.6*	.	?	.	-13.2%
O=C(O)/C=C/c1ccc([N+](=O)[O-])o1	-10.6	-22.7%	0.0	0.5%	15.8µM*
Cc1nc2cc(-c3ccccc3)sc2c(=O)n1N	-71.7*	5.3%	-80.3*	-29.5%	10µM*
Cc1cc2c(s1)c1cnn(Cc3c(F)cc(F)cc3F)c(=O)c1n2C	.	5.9%	.	.	.
CCCCCN1CCCCC(NC(=O)c2ccc3ccccc3c2)C1=O (stereo not drawn)	.	.	4.1	.	.
CCc1cccc2c1NC(=O)[C@]21[C@@H]2C(=O)N(Cc3ccccc3)C(=O)[C@@H]2[C@@H]2CCCN21	-51.5*	0.6%	2.1	-1.4%	-4.2%
COc1ccc(-n2c(NC(=O)c3ccc(Br)o3)c(C#N)c3nc4ccccc4nc32)cc1	.	.	.	2.4%	.
C#CCOCCOCCOCCNc1nc(N2CCOCC2)nc(N2CCN(C(=O)[C@H](CCCN=C(N)N)n3cc(C(N)[C@@H](C)CC)nn3)CC2)n1 (stereo partly drawn)	2.9	-6.8%	-2.8	7.6%	2.7%
CNC(=O)C1CC(=O)N(c2ccc(OCC(=O)Nc3ccccc3)cc2)C1 (stereo not drawn)	-65.8*	4.2%	-24.8	.	-7.4%
CSc1cccc(NC(=O)/C=C/c2ccco2)c1	-58.1*	5.5%	-29.9	-5.0%	-9.8%
